Test results from PubChem BioAssay AID2155 (National Center for Advancing Translational Sciences (NCATS), 2009).
Active and inactive are the calls of the source. Calls come from the whole dose curve.

molecular target: Polyunsaturated fatty acid lipoxygenase ALOX15 (Homo sapiens) (UniProt P16050); experiment: Cuvette-Based Assay fo Inhibitors of 15-hLO-1 (15-human lipoxygenase 1): Series 1 - Round 1; conditions: purified 15-hLO-1, cuvette UV 234 nm product formation
Excerpt: Assay Provider: Holman, T.R., University of California, Santa Cruz Screening Center PI: Austin, Christopher P. Screening Center: NIH Chemical Genomics Center Human lipoxygenase 15hLO-1 is a member of the closely related lipoxygenase family of enzymes which catalyze the site-specific oxidation of arachidonic acid to various hormone precursor molecules and as such is a candidate for drug development in a variety of disease areas, such as cancer and inflammation. The enzyme activity of 15hLO-1 was determined by a direct measurement of product formation by monitoring the absorbance at 234 nm in a 2 mL cuvette. IC50 values of inhibitors were obtained by measuring the enzymatic rate at a variety of concentrations (Carroll et al, Segraves et al). A purified preparation of human 15hLO-1 was supplied by Professor Ted Holman, University of California, Santa Cruz. This assay is includes some confirmation and follow-up compounds for related primary screening assay AID 887. The follow-up compounds focus on analogues of current lead 15hLO-1 inhibitor series.
For control experiments, 2 mL of substrate buffer (7 uM arachidonic acid / 25 mM HEPES / 0.01% (v/v) Triton X-100, pH 7.5) was aliquoted in a cuvette with a magnetic stir bar. After equilibrium was ensured, an aliquot of inhibitor solvent was added (DMSO or MeOH), and equilibrium was once again assured. The reaction was started by adding enzyme to the cuvette and the reaction was followed until completed. The inhibition experiments were performed as above, except the actual inhibitory compound was added instead of vehicle. To achieve an IC50, typically 5 concentrations of the inhibitor were studied. If the inhibitor concentration was constant, then five different reaction volumes were used. Step \ Parameter \ Value \ Description 1; UV-Vis; 234 nm; Equilibration 2; Reagent; 2 mL; Substrate buffer 3; UV-Vis; 234 nm; Equilibration 4; Reagent; varies; Compound 5; UV-Vis; 234 nm; Equilibration 6; Reagent; 50-200 nM; Enzyme 15hLO-1 7; UV-Vis; 234 nm; Enzymatic reaction Step \ Notes 1. Blank cuvette to air. 2. 7 uM AA, 25 mM HEPES, 0.01% Triton X-100, pH 7.5. 3. No change in absorbance ensured. 4. Compound vehicle or compound in various concentrations depending on potency. 5. No change in absorbance ensured. 6. Enzyme concentration to achieve reaction rate between 0.02 and 0.04 AU/s. 7. Enzymatic reaction visualized until completion.

Chain of Polyunsaturated fatty acid lipoxygenase ALOX15 (Homo sapiens) (P16050 whole entry, looked up): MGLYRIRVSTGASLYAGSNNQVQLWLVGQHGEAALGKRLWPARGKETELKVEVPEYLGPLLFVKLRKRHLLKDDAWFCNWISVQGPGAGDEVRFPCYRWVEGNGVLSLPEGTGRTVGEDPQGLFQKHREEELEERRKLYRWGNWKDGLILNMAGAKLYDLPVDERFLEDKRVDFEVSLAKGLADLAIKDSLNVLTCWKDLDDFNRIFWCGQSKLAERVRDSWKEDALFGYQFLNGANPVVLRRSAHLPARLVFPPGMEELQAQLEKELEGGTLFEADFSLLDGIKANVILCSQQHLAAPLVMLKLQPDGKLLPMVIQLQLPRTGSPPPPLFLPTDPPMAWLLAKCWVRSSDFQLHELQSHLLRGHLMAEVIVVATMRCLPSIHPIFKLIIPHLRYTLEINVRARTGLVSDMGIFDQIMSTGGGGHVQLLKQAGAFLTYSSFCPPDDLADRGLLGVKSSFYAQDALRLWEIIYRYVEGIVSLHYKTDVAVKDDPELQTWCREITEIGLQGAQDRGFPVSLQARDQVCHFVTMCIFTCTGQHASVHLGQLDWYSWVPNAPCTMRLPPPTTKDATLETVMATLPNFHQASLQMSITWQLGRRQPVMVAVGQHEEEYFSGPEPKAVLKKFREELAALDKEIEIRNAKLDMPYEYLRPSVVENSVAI

Potency, active:
O=C(NCC#CCSc1nnc(-c2cccc3ccccc23)o1)c1cccs1 1000 nM
CC(C)Nc1oc(-c2cccc3ccccc23)nc1C#N 190 nM
OCC#CCSc1nnc(-c2cccc3ccccc23)o1 1000 nM
C=CCNc1nnc(-c2cccc3ccccc23)o1 1000 nM
O=C(OCC#CCSc1nnc(-c2cccc3ccccc23)o1)c1ccc(Br)cc1 16 nM
COc1ccc(C(=O)OCC#CCSc2nnc(-c3cccc4ccccc34)o2)cc1 22 nM
O=C(OCC#CCNc1nnc(-c2cccc3ccccc23)o1)c1cccs1 1000 nM
N#Cc1nc(-c2cccc3ccccc23)oc1NCC#CCOC(=O)c1cccs1 25000 nM
O=C(OCC#CCSc1nnc(-c2cccc3ccccc23)s1)c1cccs1 25000 nM
O=C(OCC#CCSc1nnc(-c2cccc3ccccc23)o1)c1ccc(Cl)cc1 18 nM
O=C(OCC#CCSc1nnc(-c2cccc3ccccc23)o1)c1cnc[nH]1 1000 nM
